Experimental data published in PubChem BioAssay AID1159580 (chemical genetic matrix, 2015).
“And” between values parts separate entries of the source, which are not always exact repeats. Identical values can stand only once. Out of some 5,500 compounds screened, about 2,000 (36%) were called active. Inconclusive results (about 18%) are left out. Cut-off read from the data, not from the text of the source: active = normalized growth mostly below about 0.91 (no sharp cut-off); inconclusive = no clear call, values can overlap the other calls; inactive = mostly above about 0.92. Some of the results follow.

Assay: chemical genetic growth profiling, strain panel (AID 1159580);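 note: tested at 20 µM; growth read once vehicle control cultures reached saturation at 30 °C; 1 = growth at the plate median or of vehicle wells; lower values mean less growth of the strain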
Conditions: S. cerevisiae deletion strains, growth OD

Measured: normalized growth

CN[C@@H]1C(OC2[C@H](O[C@H]3[C@H](O)[C@@H](O)[C@H](N=C(N)N)[C@@H](O)[C@@H]3N=C(N)N)OC(C)[C@]2(O)CO)OC(CO)C(O)C1O (some centres not stated)
inactive: locus YAL021C, strain ccr4, active compounds read low 1.02 | locus YAL026C, strain drs2, active compounds read low 1.02 | locus YAL030W, strain snc1, active compounds read low 0.997 | locus YBL061C, strain skt5, active compounds read low 0.996 | locus YBR009C, strain hhf1, active compounds read low 1.01 | locus YBR021W, strain FUR4, active compounds read low 0.988 | locus YBR023C, strain chs3, active compounds read low 1.01 | locus YBR171W, strain sec66, active compounds read low 0.996 | locus YBR229C, strain ROT2, active compounds read low 0.993 | locus YBR231C, strain swc5, active compounds read low 1.01 | locus YBR279W, strain paf1, active compounds read low 1.01 | locus YCL011C, strain gbp2, active compounds read low 1.05 | locus YCL016C, strain dcc1, active compounds read low 1.02 | locus YCL029C, strain bik1, active compounds read low 0.978 | locus YCL069W, strain vba3, active compounds read low 1.03 | locus YCR088W, strain abp1, active compounds read low 0.994 | locus YDL005C, strain med2, active compounds read low 0.998 | locus YDL035C, strain GPR1, active compounds read low 1.03 | locus YDL040C, strain nat1, active compounds read low 0.999 | locus YDL074C, strain BRE1, active compounds read low 0.989 | locus YDL101C, strain DUN1, active compounds read low 0.979 | locus YDL185W, strain tfp1, active compounds read low 0.984 | locus YDL192W, strain arf1, active compounds read low 0.989 | locus YDR001C, strain nth1, active compounds read low 1.02 | locus YDR069C, strain doa4, active compounds read low 1 | locus YDR101C, strain arx1, active compounds read low 0.992 | locus YDR137W, strain rgp1, active compounds read low 0.998 | locus YDR159W, strain sac3, active compounds read low 0.982 | locus YDR162C, strain NBP2, active compounds read low 1.01 | locus YDR195W, strain ref2 0.942 | locus YDR297W, strain sur2, active compounds read low 1 | locus YDR318W, strain mcm21, active compounds read low 0.98 | locus YDR334W, strain swr1, active compounds read low 1.02 | locus YDR335W, strain msn5, active compounds read low 1.01 | locus YDR388W, active compounds read low 0.975 | locus YDR392W, strain spt3, active compounds read low 1.02 | locus YDR502C, strain sam2, active compounds read low 0.985 | locus YEL003W, strain gim4, active compounds read low 1 | locus YEL037C, strain rad23, active compounds read low 1.01 | locus YEL061C, strain CIN8 (second series), active compounds read low 1.01 | locus YEL061C, strain CIN8, active compounds read low 0.995 | locus YER015W, strain faa2, active compounds read low 1.01 | locus YER016W, strain bim1, active compounds read low 1 | locus YER110C, active compounds read low 0.97 | locus YER111C, strain swi4, active compounds read low 1.01 | locus YER155C, strain BEM2 (second series), active compounds read low 0.994 | locus YER155C, strain BEM2, active compounds read low 0.987 | locus YER167W, strain BCK2, active compounds read low 0.99 | locus YFR010W, strain ubp6, active compounds read low 0.993 | locus YGL078C, strain dbp3, active compounds read low 0.97 | locus YGL086W, strain mad1, active compounds read low 1 | locus YGL167C, strain pmr1, active compounds read low 0.996 | locus YGL173C, strain kem1, active compounds read low 1.02 | locus YGL227W, strain vid30, active compounds read low 0.993 | locus YGL240W, strain doc1, active compounds read low 1.01 | locus YGL248W, strain PDE1, active compounds read low 0.975 | locus YGL253W, strain hxk2, active compounds read low 1.02 | locus YGR135W, strain pre9, active compounds read low 0.956 | locus YGR229C, strain SMI1, active compounds read low 1.02 | locus YGR252W, strain gcn5, active compounds read low 0.943 | locus YHR013C, strain ard1, active compounds read low 1.03 | locus YHR027C, strain rpn1, active compounds read low 1.01 | locus YHR030C, strain SLT2, active compounds read low 0.993 and 1.03 | locus YHR079C, strain IRE1 (second series), active compounds read low 0.98 | locus YHR079C, strain IRE1, active compounds read low 1.03 | locus YHR094C, strain hxt1, active compounds read low 0.972 | locus YHR129C, strain ARP1, active compounds read low 0.998 | locus YHR142W, strain chs7, active compounds read low 1.02 | locus YHR200W, strain rpn10, active compounds read low 0.981 | locus YIL066C, strain RNR3, active compounds read low 0.992 | locus YIL073C, strain SPO22, active compounds read low 0.958 | locus YIL125W, strain kgd1, active compounds read low 0.981 | locus YIR030C, strain dcg1, active compounds read low 0.975 | locus YJL092W, strain hpr5, active compounds read low 0.999 | locus YJL095W, strain BCK1 (second series), active compounds read low 1 | locus YJL095W, strain BCK1, active compounds read low 0.975 and 1.05 | locus YJL115W, strain asf1, active compounds read low 1 | locus YJL129C, strain trk1, active compounds read low 0.981 | locus YJL134W, strain LCB3, active compounds read low 0.99 | locus YJL154C, strain vps35, active compounds read low 1.01 | locus YJL164C, strain tpk1, active compounds read low 1.02 | locus YJL166W, strain qcr8, active compounds read low 1.02 | locus YJL168C, strain set2, active compounds read low 0.973 | locus YJL187C, strain SWE1 (second series), active compounds read low 0.981 | locus YJR043C, strain POL32, active compounds read low 1.04 | locus YJR066W, strain TOR1, active compounds read low 0.975 | locus YJR075W, strain HOC1, active compounds read low 0.985
